# Assay results: the OligoGym collection
# Biological target: FGFR1
# Experiment: pooled miR-30 sensor sort-seq; sequence = guide strand
# Settings: shRNA
# Note: reference of the scale not given here.
row,Sequence,sensor-assay potency score (higher = more potent)
1,TCATTCTCCACAATGCAGGTGT,0.557
2,TTGAACTTCACTGTCTTGGCAG,0.751
3,TTGTCTTTTTATAGTAGTCGAT,-0.804
4,TTGAAGGTGGGTCTCTGTGAGG,-0.69
5,TGTCTTTTTATAGTAGTCGATG,-1.03
6,TGTAGCAGTATTCCAGCCCTGG,-0.142
7,TCTTAAGTGAAGCACCTCCATC,-1.39
8,TAGCGGTGCAGAGTGTGGCTGT,-0.244
9,TTACTGGGCTTGTCCATGCGGT,-0.849

# Biological target: FHOD1
# Experiment: as above
# Settings: shRNA
row,Sequence,sensor-assay potency score (higher = more potent)
1,TTTGTAGATGCTCCTCTCGCTG,-1.11
2,ATGACTGTCAGCATCTCCCCGG,-0.753
3,TACAAACACCAACAGCAGCTTC,-0.751
4,TCGTAGAGCACAAGCTGCGTGC,-0.434
5,TCTGTCTCGGTGATCATGCGTC,-0.332
6,TTGTAGATGCTCCTCTCGCTGG,-0.582
7,TTGCAGAGCACAATCCTCCAAC,-0.554
8,TAGCTTCTCAATGCCATCCTTG,-0.31
9,TTGTTGATGAGGGTGACCGTGT,-0.769
10,TTCTTCGATGTCTCCATCCTCC,-0.285
11,TTCTACAAACACCAACAGCAGC,-1.07

# Biological target: FH
# Experiment: as above
# Settings: shRNA
row,Sequence,sensor-assay potency score (higher = more potent)
1,TAACACATTTTTAATCATCATT,-1.28
2,TTCTGTCACACCTCCAATCTTA,-0.00125
3,TATTGCAGCAGCAATGTGCATT,-0.245
4,TTTGCTATCTTCATCAGACTGC,0.482
5,TTCATCAGCTTGTTGATCCTTT,0.529
6,TTCTATTGCAGCAGCAATGTGC,-0.565
7,TTTATTAACATGATCGTTGGGA,0.847
8,AACATAACCACTAAATTCCTGC,-0.241
9,TTAAAGTTCATCGTAGATCTCA,0.281
10,TTGTCTGAGTTCCTGATCCAGT,-0.75
11,TATTGCATTAGCAATCTTTGGA,0.0448
12,TTTCCTTTCAAACTTATCCGTT,-0.472
13,TGGATCAAGACCATAATCCTGG,0.098
14,TCTTAGACCTAGCACATCCTAG,-0.529
15,TTGCTTCACACTGAGTAGGGTT,-0.374
16,TTGCATTAGCAATCTTTGGATC,-0.818
17,TCATATTTGTCTGAGTTCCTGA,0.043
18,TATATGAGGATTGAGAGCTGTC,0.308
19,TTTCCTTTAAGGTTGATCCATT,-0.612
20,TTTACTTGTTGAACATAACCAC,0.162
